PTAP TSG101 blk: qHTS Assay for Iinhibitors of HIV-1 Budding by Blocking the Interaction of PTAP/TSG101. Tumor susceptibility gene 101 protein (Homo sapiens), Q99816. Fluorescence polarization, FITC-PTAP peptide / Tsg101 binding. Potency, µM (doses to about 115 µM), actives largely listed as inhibitors. 340,000 tested, under 10 active. AID 493005, 2010; active = well fitted inhibition curve with a large enough effect in the main read-out, with a control signal flat, not every such curve was filed as active; inconclusive = small, poorly fitted or top-dose-only effect, or effect the other way, or a change in a side signal; inactive = no such curve, though single readings can be large or run the other way
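Tsg101 binding domain (10 uM final) was mixed with compound and a FITC-labeled PTAP peptide (50 nM final) in HEPES pH 7.5 buffer with NaCl, Tween 20, EDTA and TCEP; fluorescence polarization was read after 20 min at r.t.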
Rango release inh: qHTS Assay for Inhibitors of RanGTP induced Rango (Ran-regulated importin-beta cargo) - Importin beta complex dissociation; Potency, µM (titrated, usually from 46.1 µM); Snurportin-1 (Homo sapiens) + GTP-binding nuclear protein Ran (Homo sapiens) + Importin …; Biochemical FRET Rango-importin beta, RanGTP-induced dissociation; 340,000 compounds, 0.071% hits; calls by dose curve; also: nearly all actives have a fitted effect of over 45% in size
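Recombinant Rango FRET biosensor (EYFP–snurportin 1 IBB–cerulean CFP10) at 0.1 uM premixed with 0.25 uM importin beta in PBS, 1 mM DTT, 0.02% Tween-20, 0.1% BSA. Compound added 5 min; RanGTP-RCC1 (0.6 uM Ran, 2 mM GTP, 0.2 uM RCC1) then triggers release, read at 45 min.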
Rango complex inh: qHTS Assay for Inhibitors of Rango (Ran-regulated importin-beta cargo) - Importin beta complex formation. Rango CFP/YFP FRET sensor + importin beta, 45 min. Potency, µM (titrated, usually from 92.2 µM). 340,000 compounds, 0.031% hits; calls by dose curve; also: nearly all actives have a fitted effect of over 15% in size
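Inhibition scored from the CFP 486 nm/YFP 530 nm FRET ratio 45 min after adding 0.125 microM importin beta to 50 nM Rango biosensor preincubated 5 min with compound (room temperature, PBS with DTT, Tween-20, BSA). No-importin wells as positive control.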
TDP1 inh: qHTS Assay for Inhibitors of Tyrosyl-DNA Phosphodiesterase (TDP1) | Tyrosyl-DNA phosphodiesterase 1 (Homo sapiens), Q9NUW8 | recombinant TDP1, AlphaScreen DNA substrate cleavage | Potency, µM (top dose mostly 130 µM), hits mostly inhibitors | 350,000 compounds, 0.28% hits; also: nearly all actives have a fitted effect of over 40% in size
Target sequence (Q9NUW8 whole entry, looked up): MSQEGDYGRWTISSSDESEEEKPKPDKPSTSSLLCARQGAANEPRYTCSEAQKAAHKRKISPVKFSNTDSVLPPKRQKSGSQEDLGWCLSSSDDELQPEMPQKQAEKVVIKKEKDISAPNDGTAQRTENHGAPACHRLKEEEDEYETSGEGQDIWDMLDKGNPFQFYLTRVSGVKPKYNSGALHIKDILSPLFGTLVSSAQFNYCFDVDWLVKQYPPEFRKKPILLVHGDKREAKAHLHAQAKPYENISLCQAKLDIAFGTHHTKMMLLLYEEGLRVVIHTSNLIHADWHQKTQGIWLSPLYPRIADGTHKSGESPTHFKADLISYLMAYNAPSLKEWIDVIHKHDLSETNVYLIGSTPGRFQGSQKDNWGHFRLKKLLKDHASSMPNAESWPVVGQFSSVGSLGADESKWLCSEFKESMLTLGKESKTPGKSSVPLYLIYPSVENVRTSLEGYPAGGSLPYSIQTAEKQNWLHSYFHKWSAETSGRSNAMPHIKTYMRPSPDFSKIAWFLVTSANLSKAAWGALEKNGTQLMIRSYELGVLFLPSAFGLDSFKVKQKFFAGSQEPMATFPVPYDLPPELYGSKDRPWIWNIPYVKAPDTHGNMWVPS
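E. coli-derived human Tdp1, 1 nM final. Cpd preinc 15 min RT; substrate 15 nM final, 5 min RT; AS bead mix 10 ug/ml final, 10 min RT. Signal loss = tyrosine-FITC cleavage. No-enzyme wells = max signal.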
ClpP mod: qHTS Assay for Activators of ClpP. ATP-dependent Clp protease proteolytic subunit (Bacillus subtilis (strain 168)), P80244. purified B. subtilis ClpP, FRET peptide cleavage, 20 min. Potency, µM (series often up to 57.5 µM). 340,000 compounds, 1.9% hits. AID 651965, 2013; active = well fitted falling curve with a large enough effect; inconclusive = small, poorly fitted or top-dose-only effect; inactive = no such curve, though single readings can be large or run the other way; also: the source files actives as falling curves though it sought activators and does not explain the sign; nearly all actives have a fitted effect of over 65% in size
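ClpP 10 microg/mL final, pH 8 Tris/KCl buffer with BSA, glycerol, Tween-20; compound pinned in; FRET-FV substrate; RT 20 min; Ex320/Em430; ΔFRET vs ADEP 5.8 microM, DMSO, no enzyme.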
ALOX12 inh: Primary qHTS assay for inhibitors of human arachidonate 12S-lipoxygenase (ALOX12): Round 2. 580,000 compounds, 1.1% hits. Potency, µM (doses to about 108 µM), usual class: inhibitors. purified 12hLO, xylenol orange hydroperoxide absorbance. Polyunsaturated fatty acid lipoxygenase ALOX12 (Homo sapiens), P18054
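Purified human 12hLO at 150 nM in 25 mM Hepes, 0.01% Triton X-100, pH 7.0, preincubated 15 min at room temperature with compound. Reaction started with 40 uM arachidonic acid, 30 min at room temperature. Hydroperoxide measured by Fe-xylenol orange, 573/405 nm absorbance ratio.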
Each line names hits and unclear results; the compound was inactive in the other large screens. Compounds with a hit are over-represented: about 2.4% of the library has one in this group of screens. Unless noted, calls follow the shape of the dose curve; as a rule, active = well fitted curve in the direction sought with a large enough effect; inconclusive = small, poorly fitted or top-dose-only effect, or another doubt; inactive = no such curve, though single readings can be large; an effect the other way counts as inactive or inconclusive.

COc1ccc(Cl)cc1NC(=O)/C(C#N)=C/c1coc2ccc(C)cc2c1=O	none (no result: PTAP TSG101 blk, Rango release inh, Rango complex inh, TDP1 inh, ClpP mod)
O=C1NN(c2cccc(Br)c2)C(=O)/C1=C\c1ccccc1	Rango complex inh inconclusive, ALOX12 inh 5.62µM (no result: TDP1 inh, ClpP mod)
Cc1cc(C)c(C#N)c(SCC(=O)c2cccs2)n1	Rango release inh inconclusive, Rango complex inh inconclusive, TDP1 inh 50µM
COc1ccc(OC)c(-c2cc(C(=O)Nc3ccccc3C(N)=O)c3ccccc3n2)c1	none (no result: TDP1 inh)
O=C1NN(c2cccc(Br)c2)C(=O)/C1=C/c1cccs1	none (no result: TDP1 inh)
Cc1nc2c(C#N)c(-c3ccc(Cl)cc3)ccn2n1	none
CCCCCCSc1cc(-c2nc3ccc(Cl)cn3c2NC2CCCCC2)ccc1OC	none
COc1cccc(-n2cc(CN(C)c3nccc(-c4cccnc4)n3)cn2)c1	none (no result: PTAP TSG101 blk, Rango release inh, Rango complex inh, TDP1 inh, ClpP mod)
Cc1cc(C)cc(OCC(=O)N(Cc2ccc(N(C)C)cc2)C2CCS(=O)(=O)C2)c1 (stereo not drawn)	ClpP mod 22µM (no result: TDP1 inh)
CCOc1ccc(NC(=O)CN2CCN(CC(=O)Nc3ccccc3OCC)CC2)cc1	ALOX12 inh inconclusive (no result: PTAP TSG101 blk, Rango release inh, Rango complex inh)
COc1cccc(CNC(=O)c2cc(-c3ccc(Cl)s3)nc3ccccc23)c1	ClpP mod 3.2µM, ALOX12 inh inconclusive (no result: PTAP TSG101 blk, Rango release inh, Rango complex inh)
CCN1C(=O)/C(=C/c2c(C)nn(C)c2C)SC1=S	Rango complex inh inconclusive, ALOX12 inh 10µM
CCOC(=O)c1ccc2nc(NC(C)=O)sc2c1	none (no result: ClpP mod)
Cc1ccc(-c2noc(CSc3nnc(C4CC4)n3-c3ccccc3)n2)cc1	none (no result: PTAP TSG101 blk, Rango release inh, Rango complex inh, TDP1 inh, ClpP mod)
O=C1COCC2(CN1Cc1ccccc1)CN(C(=O)C1(c3ccccc3)CC1)C2	none (no result: PTAP TSG101 blk, Rango release inh, Rango complex inh, TDP1 inh, ClpP mod)
CCN1CCN(Cc2ccc(NC(=O)c3ccc(C)c(NC(=O)c4nccn4C)c3)cc2C(F)(F)F)CC1	none
Fc1ccccc1CSCCNC(=S)Nc1ccccc1	ALOX12 inh 35µM (no result: PTAP TSG101 blk, Rango release inh, Rango complex inh, TDP1 inh, ClpP mod)
N#C/C(=C\c1coc2ccc(O)cc2c1=O)C(=O)Nc1nc2ccccc2s1	PTAP TSG101 blk inconclusive, Rango release inh inconclusive, Rango complex inh inconclusive, ALOX12 inh 11µM (no result: TDP1 inh)
O=C1NC2(C(=O)Nc3cccc(Br)c3)CCC(=O)N2c2ccccc21 (stereo not drawn)	none (no result: PTAP TSG101 blk, Rango release inh, Rango complex inh, TDP1 inh, ClpP mod)
Cc1ccc(C(=O)N2CCCC(N(C)Cc3ccccc3)C2)s1 (stereo not drawn)	ClpP mod 22µM
Cc1cc(=O)oc2cc(OCC(=O)NCCCN3CCOCC3)ccc12	ClpP mod 28µM
COc1cccc(NC(=S)N(Cc2ccc(Cl)cc2)Cc2ccc(C(=O)O)cc2)c1	ALOX12 inh 40µM (no result: TDP1 inh)
COc1ccc(N2CCN(c3ccc(N4C(=O)COCC4=O)cc3[N+](=O)[O-])CC2)cc1	ClpP mod 28µM
Cc1cc(-c2ccc(Cl)cc2)n2nc(N)nc2n1	ClpP mod 18µM
COCCCNC(=O)c1cnc2n[nH]c(-c3ccc(OC)cc3C)c2n1	none (no result: PTAP TSG101 blk, Rango release inh, Rango complex inh, TDP1 inh, ClpP mod)
Cc1ccc(C(=O)NNCC(=O)Nc2ccc(Cl)cc2F)cc1	ALOX12 inh 16µM
C=CCOc1ccc(/C=C(\C#N)C(=O)Nc2ccccn2)cc1	Rango release inh 26µM, Rango complex inh inconclusive, ALOX12 inh inconclusive
O=C(NCc1ccccc1)N1CCN(C(=O)c2ccccc2)CC1	none (no result: PTAP TSG101 blk, Rango release inh, Rango complex inh, TDP1 inh, ClpP mod)
CNC(=O)[C@@H]1CN(C(=O)CCc2ccccc2OC)C[C@H]1c1n[nH]c(C)n1	none (no result: PTAP TSG101 blk, Rango release inh, Rango complex inh, TDP1 inh, ClpP mod)
CC1CCN(S(=O)(=O)c2ccc3ccccc3c2)CC1	none
Cc1cc(C)c(C)c(S(=O)(=O)Nc2ccccc2C(=O)O)c1C	ALOX12 inh inconclusive (no result: ClpP mod)
CCOc1cc(/C=C/C(=O)c2ccc(Cl)cc2)cc(Cl)c1O	ALOX12 inh 7.9µM (no result: PTAP TSG101 blk, Rango release inh, Rango complex inh, TDP1 inh, ClpP mod)
COc1ccc(NC(=O)c2cc(-c3ccc(C)o3)nc3ccccc23)c(OC)c1	ALOX12 inh inconclusive (no result: TDP1 inh)
O=C(CN1CCC(n2nnc3cc(F)ccc32)CC1)Nc1ccc2c(c1)CCC2	ClpP mod 14µM
COC(=O)[C@@]1(C)[C@H]2C(=O)N(Cc3ccccc3)C(=O)[C@H]2[C@H]2CN=C(SCc3ccc(C)cc3)N21	ALOX12 inh 40µM
Cc1ccc(-c2cc(C(=O)NCC3(N(C)C)CCCCC3)c3ccccc3n2)o1	none (no result: PTAP TSG101 blk, Rango release inh, Rango complex inh, TDP1 inh)

Bioassay records as filed in PubChem BioAssay.
